Experimental data as given in PubChem BioAssay (EPA / NIEHS).
Activity calls are given as the source filed them. Rule for the calls: active = hit-call score of the fitted dose curve at least 0.9, where 1 is the maximum; inactive = score below 0.9.

Test: ATG_M_61_CIS: Attagene CIS-FACTORIAL HepG2 Assay for M61 Transcription Factor (Internal Marker) (AID 2282937)
Conditions: HepG2 Attagene CIS-FACTORIAL M61 internal marker reporter; actives raise or lower the signal
Protocol: ATG_CIS is a cell-based, multiplexed-readout assay that uses HepG2, a human liver cell line, with measurements taken at 24 hours after chemical dosing in a 24-well plate.ATG_M_61_CIS is one of 52 assay component(s) measured or calculated from the ATG_CIS assay. It is designed to make measurements of mRNA induction, a form of inducible reporter, as detected with fluorescence intensity signals by Reverse transcription polymerase chain reaction (RT-PCR) and Capillary electrophoresis technology.Data from the assay component ATG_M_61_CIS was analyzed into 1 assay endpoint. This assay endpoint, ATG_M_61_CIS, was analyzed with bidirectional fitting relative to DMSO as the negative control and baseline of activity. Using a type of inducible reporter, measures of mRNA for gain or loss-of-signal activity can be used to understand the background control at the transcription factor-level as they relate to the gene . Furthermore, this assay endpoint can be referred to as a secondary readout, because this assay has produced multiple assay endpoints where this one serves a background control function. To generalize the intended target to other relatable targets, this assay endpoint is annotated to the background measurement intended target family, where the subfamily is internal marker.
Human liver HepG2 cells are transiently transfected with multiple reporter transcription units (MRTUs) in 6-well plates using FuGene 6 reagent (Roche; 3 ml FuGene/1 mg DNA). The MRTU constructs are regulated by a cis-regulating element (promoter). […] A major difference between the CIS and TRANS system is that in CIS activities of endogenous TFs are measured, whereas the TRANS assay evaluates changes in activities of exogenous, chimeric NR-Gal4 proteins. […] At the end of 24 hour incubation, total RNA was isolated using TriZol reagent (Invitrogen). The isolated RNA is then reverse-transcribed using oligo(dT) primer and Mo-MLV reverse transcriptase (Invitrogen) with DNAse I (Ambion) treatment for 30 min. The one-tenth of the produced cDNA was amplified by PCR using Taq DNA polymerase (Invitrogen) and two reporter sequence-specific primers. The PCR products were fluorescently labeled by primer extension with 6-arboxyfluorescein (6-FAM) 5'-labeled reporter sequence-specific primer (2 min at 95 C, 20 s at 68 C and 10 min at 72 C) and these products were digested with 5U of HpaI (New England Biolabs) for 2h at 37 C. The fragments were purified using Qiaquick PCR columns (Qiagen), analyzed on an ABI 3130xL genetic analyzer (Applied Biosystems) with peak positions identified by using a set of X-rhodamine (ROX)-labeled MapMarker1000 molecular weight standards (BioVentures). The raw capillary electrophoresis data was processed using Attagraph software (Attagene).

outcome, inactive:
C[Si](O[Si](C)(C)C)O[Si](C)(C)C
Cc1ccc(C(C)C)cc1O
CC1(C)CCC(C)(C)c2cc(C(=O)Nc3ccc(C(=O)O)cc3)ccc21
CCCC(=O)OCCC(C)CCC=C(C)C (stereo not given)
C=C(C)C(=O)OCc1ccccc1
OCCN1CCNCC1
CCOC(=O)c1ccccc1OC
Nc1cc([N+](=O)[O-])ccc1O
CC(C#N)(CCC(=O)O)N=NC(C)(C#N)CCC(=O)O (stereo not given)
CCCCCCCCCCCCCOS(=O)(=O)O
COc1ccc(O)cc1
CCC(O)CO (stereo not given)
NC(=O)NC1NC(=O)NC1=O (stereo not given)
CCC(C(=O)NC(N)=O)c1ccccc1 (stereo not given)
Cc1cccc(C)c1C
CC(c1cc2ccccc2s1)N(O)C(N)=O (stereo not given)
O=CCCc1ccccc1
CN(C)c1ccc(O)c2c1C[C@H]1C[C@H]3[C@H](N(C)C)C(=O)C(C(N)=O)=C(O)[C@@]3(O)C(=O)C1=C2O
COC(=O)OC
[Ca+2]
C=C(C)C(=O)OCCOC(=O)CC(C)=O
CCc1c(C)cc(N)c(CC)c1N
OCc1cccnc1
Cc1ccc(C(=O)O)o1
O=C(O)c1cn(-c2ccc(F)cc2)c2cc(N3CCNCC3)c(F)cc2c1=O
CC(C)=CCC[C@](C)(O)[C@@H]1CC=C(C)CC1
CN(CCOc1ccc(CC2SC(=O)NC2=O)cc1)c1ccccn1 (stereo not given)
CC1(CO)CN(c2ccccc2)NC1=O (stereo not given)
CC(=O)OCCOC(C)=O
CCCCNC(=O)NS(=O)(=O)c1ccc(C)cc1
CNC(=O)Oc1ccc2c(c1)[C@]1(C)CCN(C)[C@@H]1N2C
O=C1c2ccccc2C(=O)N1SC1CCCCC1
C/C=C(\C)C(=O)OCc1ccccc1
C=C(C)C(=O)O
CC(=O)C(C)=O
CCCCCNCCCCC
C=CC(=O)OCCOCCOCC
CC(C)=CCC[C@H](C)CC=O
CC(C)OP(=O)(CP(=O)(OC(C)C)OC(C)C)OC(C)C
C=CCOC(=O)CCC1CCCCC1
